Values joined by “and” are separate entries in the source; they are usually repeats but may differ in a detail not shown here. Equal entries are not always repeated. Results filed as inconclusive are left out. A number with no mark means an inactive call. Active and inactive are the calls of the source. Calls follow the shape of the dose curve; as a rule, active = well fitted cell-killing curve with a large enough effect in the repeat runs; inconclusive = weak or mixed curves; inactive = no such curve, though single readings can be large or run the other way.
Assay: qHTS assay for identifying genotoxic compounds that show differential cytotoxicity against isogenic chicken DT40 cell lines with known DNA damage response pathways - Rad54/Ku70 mutant cell line (AID 743015); also: nearly all actives have a fitted effect of over 60% in size
Conditions: DT40 Rad54/Ku70 mutant viability, CellTiter-Glo, 40 h; series mostly up to 66.8 µM; activity change, negative = cytotoxicity: at the top concentration
Source text: National Center for Advancing Translational Sciences [NCATS]
NIH Chemical Genomics Center [NCGC]
U.S. Environmental Protection Agency [EPA]
National Institutes of Environmental Health Sciences [NIEHS]
National Toxicology Program [NTP]
U.S. Food and Drug Administration [FDA]
DNA repair pathways play a critical role in cellular homeostasis by repairing DNA damage induced by endogenous processes and xenobiotics. Isogenic chicken DT40 cell lines deficient in different DNA repair pathways can be used to identify genotoxic compounds and aid in characterizing the nature of the DNA damage induced. Two DNA repair-deficient cell lines with disrupted genes, Rad54/Ku70 or Rev3, were used to screen the Tox21 10K compound library. Possible genotoxicity was based on the presence of a significant increase in cytotoxicity in one or more of the DNA repair-deficient cell lines compared to that observed in the parental DNA repair-proficient cell line. CellTiter Glo viability assay (Promega, Madison, WI) was used to measure cell viability in these cells after compound treatment. This assay includes the data from the Rad54/Ku70 mutant cell line.
Tox21 Assay Protocol Summary:
300 DT40 mutant cells in 5 uL/well were dispensed into white, solid-bottom 1536-well plates using a Multidrop Combi (ThermoFisher Scientific, Waltham, MA) dispenser. After the assay plates were incubated at 37 C/5% CO2 for approximately 0.5 hour, 23 nL of compounds dissolved in DMSO, positive controls or DMSO only was transferred into the assay plate by a pintool work station (Kalypsys, San Diego, CA). The assay plates were incubated at 37 C/5% CO2 for 40 hours. After 5 uL per well of CellTiter-Glo reagent was added into each well of the assay plates, the plates were incubated for 30 min at room temperature and the luminescence intensity of the plates was measured using a ViewLux (PerkinElmer, Shelton, CT) plate reader.
% is scaled to controls: 0 for no effect and ±100 for the full control effect; potency is read from the fitted curve at half-maximal effect.

Compared with `Nc1cc(N)cc(C(=O)O)c1`, `COc1cc(O)cc(O)c1` is higher in “activity change, negative = cytotoxicity” value: -7.86% for the first, 1.91% for the second.

Compared with `c1ccc(CCCc2ccccn2)cc1`, `OCc1ccccn1` is higher in “activity change, negative = cytotoxicity” value: -7.75% for the first, 1.91% for the second.

Compared with `O=C(O)c1cccc(C(=O)O)n1`, `Cc1ccccc1C(=O)O` is higher in “activity change, negative = cytotoxicity” value: -26.1% for the first, 5.09% for the second.

First: CN(C)N=Nc1ccccc1
Second: CC(C)(O)Cc1ccccc1
The “activity change, negative = cytotoxicity” value of the first is lower: -0.116% for the first, 1.62% for the second.

First: CCCC=O
Second: CC(C)=CC(=O)O
The “activity change, negative = cytotoxicity” value of the first is higher: 5.64% for the first, -7.32% for the second.

First: Cc1cc(C)c(NC(=O)CN(CC(=O)O)CC(=O)O)c(C)c1Br
Second: COC(=O)c1ccc(C(=O)OC)c(C(=O)OC)c1
The “activity change, negative = cytotoxicity” value of the first is lower: -5.7% for the first, 6.38% for the second.

First: COc1cc(CCC(C)=O)ccc1O
Second: CC(=O)CCc1ccc(O)cc1
The “activity change, negative = cytotoxicity” value of the first is lower: -3.18% for the first, 10.8% for the second.

First: NC(=O)CCCCC1CCSS1 (stereo not given)
Second: CC(C)CCOC(=O)CC(C)C
The “activity change, negative = cytotoxicity” value of the first is higher: 5.19% for the first, -14.6% for the second.

Going from `O=S(=O)(c1cccc2cnccc12)N1CCCNCC1` to `CCOC(=O)[C@H](CCc1ccccc1)N[C@@H](C)C(=O)N1CCC[C@H]1C(=O)O`, the “activity change, negative = cytotoxicity” value rises from -6.87% to 9.68%.

Going from `CC1=CC(=O)CCC1` to `C=C(C)[C@H]1CC=C(C)CC1`, the “activity change, negative = cytotoxicity” value rises from -1.87% to 3.62%.

First: CC(C)c1cccc(C(C)C)c1N
Second: CC(=O)c1ccc(C)cc1
The “activity change, negative = cytotoxicity” value of the first is higher: 5.23% for the first, 0.298% for the second.

Going from `CCCCCCCCCCCCCCCCCC(=O)OCCCCCCCCCCCCCC(C)C` to `CCO[Si](CCCN=C=O)(OCC)OCC`, the “activity change, negative = cytotoxicity” value rises from -8.31% to 1.17%.

First: NC(CS)C(=O)O (stereo not given)
Second: NCCN1CCNC1=O
The “activity change, negative = cytotoxicity” value of the first is higher: 7.2% for the first, -2.31% for the second.

With `O=C1OC(=O)c2cc([N+](=O)[O-])ccc21` the “activity change, negative = cytotoxicity” value was -1.79%.

First: NS(=O)(=O)c1cc2c(cc1Cl)NC(CSCc1ccccc1)=NS2(=O)=O
Second: NS(=O)(=O)c1cc(C2(O)NC(=O)c3ccccc32)ccc1Cl (stereo not given)
The “activity change, negative = cytotoxicity” value of the first is lower: 0.258% [at 30.7 µM] for the first, 11.7% [at 30.7 µM] for the second.

Going from `C1CCCCCCCCCCC1` to `CCOC(=O)Nc1ccc2c(c1)N(C(=O)CCN1CCOCC1)c1ccccc1S2`, the “activity change, negative = cytotoxicity” value falls from -0.63% [at 30.7 µM] to -10.9% [at 30.7 µM].

With `CC(C)[C@H](N)C(=O)OCCOCn1cnc2c(=O)[nH]c(N)nc21` the Potency was 26.6 µM (active).
In the case of `CCCCCCCCCCCCI`, the Potency is reported as 27.4 µM (active).
With `Cn1ccc2cc3c(cc21)CCN3C(=O)Nc1cccnc1` the Potency was 26.6 µM (active).
For `Cn1cnc2c(=O)[nH]c(N)nc21`, the Potency was 61.3 µM (active).
In the case of `Nc1nc(F)nc2c1ncn2[C@@H]1O[C@H](CO)[C@@H](O)[C@@H]1O`, the Potency is reported as 1.33 µM (active) and 2.66 µM (active).

With `FC(F)(F)C(F)(F)C(F)(F)C(F)(F)C(F)(F)C(F)(F)C(F)(F)C(F)(F)C(F)(F)C(F)(F)F` the activity change, negative = cytotoxicity was 4.69% [at 8.55 µM].

Compared with `C=C(C)C1CC=C(C)C(O)C1` (stereo not given), `COc1ccc(NC(C)=O)cc1` is higher in “activity change, negative = cytotoxicity” value: -1.64% [at 95.1 µM] for the first, -0.544% [at 95.1 µM] for the second.

In the case of `CCCOCC(C)OCC(C)O` (stereo not given), the “activity change, negative = cytotoxicity” value is reported as -5.2% [at 95.1 µM].
